The campaign covered roughly 78,000 compounds. About 1,800 (2.3%) were called active. Inconclusive results (about 27%) are left out. Rule as the data show it: active = inhibition above about 30%; inconclusive = mostly about 10% to 28%; inactive = weaker than that. What follows is part of a selection rich in actives, with near analogues and random picks from the rest.

Data on 5 compounds can be found in PubChem BioAssay AID1259354 (Paczesny and Yang Labs, IUPUI and University of Michigan, 2018).

For the assay, the target named is Interleukin-1 receptor-like 1 (Homo sapiens) (UniProt Q01638). The assay is described as follows: inhibitors of human ST2 (IL1RL1) binding to IL-33, primary screen, biochemical, AlphaLISA (AID 1259354). As to conditions: AlphaLISA ST2-Fc/biotin-IL-33 interaction, 1 h; at 17 µM, hits give high values. On the technique in general: Bead proximity is the source of the signal in Alpha formats.
Interleukin-1 receptor-like 1 (Homo sapiens), sequence (Q01638 whole entry, looked up): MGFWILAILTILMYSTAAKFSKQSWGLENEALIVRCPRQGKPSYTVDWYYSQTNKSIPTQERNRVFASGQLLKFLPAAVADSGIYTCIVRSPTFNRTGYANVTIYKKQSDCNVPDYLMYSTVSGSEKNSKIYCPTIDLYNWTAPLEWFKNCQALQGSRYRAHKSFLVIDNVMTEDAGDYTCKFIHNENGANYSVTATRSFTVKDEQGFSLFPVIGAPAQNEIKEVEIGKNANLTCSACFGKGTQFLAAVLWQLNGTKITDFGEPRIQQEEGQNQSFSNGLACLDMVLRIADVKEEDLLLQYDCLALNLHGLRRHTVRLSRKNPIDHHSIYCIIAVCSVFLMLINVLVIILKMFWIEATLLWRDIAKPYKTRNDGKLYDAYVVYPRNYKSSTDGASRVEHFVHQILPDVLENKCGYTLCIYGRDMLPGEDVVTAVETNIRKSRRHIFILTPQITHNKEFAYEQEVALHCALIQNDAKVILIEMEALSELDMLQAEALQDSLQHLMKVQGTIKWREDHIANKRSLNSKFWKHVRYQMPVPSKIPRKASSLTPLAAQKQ
For the compound `CCN(CC)c1ccc([N+](=O)[O-])c2cccnc12`, the inhibition (commonly how much of the control response was suppressed) was 56% (active). As to `CCN(CC)CCNc1ccc([N+](=O)[O-])c2cccnc12`, the inhibition entry was “inactive”. `CCOC(=O)C1C2NC(=O)N(c3cccc(C)c3)C1(C)Oc1c(OC)cccc12` (stereo not given): the inhibition result is “inactive”.

Regarding `COc1cc(CN2CCN(Cc3ccccc3)CC2)cc(I)c1O`, the inhibition entry is “inactive”. The same measure for `C/C=C(\C)CN1CCC2(CCNCC2)C1`: “inactive”.
